Luciferase inh: Firefly luciferase inhibition profiling of diverse chemical library using quantitative high-throughput screening | 2.5% of 76,000 active | purified P. pyralis luciferase, luminescence, biochemical | Potency, µM (top dose mostly 115 µM), hits mostly inhibitors | AID 1347043, 2019; also: nearly all actives have a fitted effect of over 65% in size
Target sequence (P08659 whole entry, looked up): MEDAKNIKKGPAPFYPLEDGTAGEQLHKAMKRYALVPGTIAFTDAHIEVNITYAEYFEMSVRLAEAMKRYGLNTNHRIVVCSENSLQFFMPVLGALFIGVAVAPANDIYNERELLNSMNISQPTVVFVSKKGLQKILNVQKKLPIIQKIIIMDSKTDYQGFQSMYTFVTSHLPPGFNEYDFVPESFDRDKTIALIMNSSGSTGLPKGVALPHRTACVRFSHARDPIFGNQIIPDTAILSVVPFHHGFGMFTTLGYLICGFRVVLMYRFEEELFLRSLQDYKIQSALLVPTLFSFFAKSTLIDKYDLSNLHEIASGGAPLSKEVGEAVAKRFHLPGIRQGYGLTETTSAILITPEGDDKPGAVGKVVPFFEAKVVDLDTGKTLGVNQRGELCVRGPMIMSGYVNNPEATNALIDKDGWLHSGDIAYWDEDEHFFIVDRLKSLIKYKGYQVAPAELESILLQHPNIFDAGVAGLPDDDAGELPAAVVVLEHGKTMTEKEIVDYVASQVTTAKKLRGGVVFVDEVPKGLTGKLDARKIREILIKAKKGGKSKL
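Luminescence read by CCD imager after adding enzyme (10nM final) to wells holding compound, titrated in qHTS. Substrates 10uM each D-luciferin and ATP; buffer 50mM Tris acetate pH 7.5, 10mM Mg acetate, Tween-20, BSA.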
HEK293 viab: GF-AFC viability counterscreen for inhibitors of alpha-synuclein gene (SNCA) expression; 0.12% of 150,000 active; HEK-293-SNCA-luc viability, GF-AFC fluorescence, 24 h; AID 1671193, 2021; Potency, µM (doses to about 57.1 µM), usual class: cytotoxic; also: nearly all actives have a fitted effect of over 30% in size
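HEK-293-SNCA-luc cells (1500/well) plated 24 h, then exposed 24 h to a dilution series; GF-AFC added 30 min at 37C, fluorescence 405/540 nm; normalised to medium-only and DMSO wells, Hill fit.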
HEK293 tox: Cytotoxic Profiling in HEK 293 Cell Line of Diverse Libraries Using Quantitative High-Throughput Screening; 6.6% of 94,000 active; HEK 293 viability, ATP luminescence (CellTiter-Glo), 48-72 h; Potency, µM (titrated, usually from 115 µM), actives largely listed as inhibitors; also: nearly all actives have a fitted effect of over 60% in size
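Cytotoxicity was scored by loss of ATP-coupled luminescence (CellTiter-Glo) in HEK 293 cells. Compound treatment ran 48 or 72 hr at 37 degree Celsius, 5% CO2, 95% humidity.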
3T3 cytotox: Cytotoxic Profiling in NIH 3T3 Cell Line of Diverse Libraries Using Quantitative High-Throughput Screening; NIH 3T3 viability, CellTiter-Glo ATP luminescence, 48-72 h; Potency, µM (series often up to 96.7 µM), most hits filed as inhibitors; 4.3% of 94,000 active; also: nearly all actives have a fitted effect of over 55% in size
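Cytotoxicity is measured as loss of cellular ATP: NIH 3T3 cells (400/well) are exposed to compound for 48 or 72 hr at 37 °C, then CellTiter-Glo luminescence is imaged after 10 min at room temperature.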
SNCA expr inh: Primary qHTS assay for inhibitors of alpha-synuclein gene (SNCA) expression; HEK-293 SNCA-luciferase knock-in, luminescence, 24 h; Potency, µM (highest dose often 57.2 µM), most hits filed as inhibitors; 0.17% of 140,000 active; AID 1671194, 2021; also: nearly all actives have a fitted effect of over 45% in size
NPR1 antag: Natriuretic polypeptide receptor (hNpr1) antagonism - Primary qHTS | Potency, µM (doses to about 46.3 µM), usual class: inhibitors | Atrial natriuretic peptide receptor 1 (Homo sapiens), P16066 | 1.6% of 76,000 active | HEK293 hNpr1 GloSensor cGMP, ANP-stimulated luminescence; calls by dose curve; also: nearly all actives have a fitted effect of over 60% in size
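Compound pre-incubated 30 min at room temperature on GloSensor-loaded HEK293 cells stably carrying hNpr1 and the pGS-40F cGMP biosensor. Stimulation uses hNppA at 0.1 nM final; luminescence is taken at baseline and 20 min post-agonist.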
Each line names hits and unclear results; the compound was inactive in the other large screens. An excerpt weighted towards active compounds, which were near 7.4% of everything screened. Unless noted, calls follow the shape of the dose curve; as a rule, active = well fitted curve in the direction sought with a large enough effect; inconclusive = small, poorly fitted or top-dose-only effect, or another doubt; inactive = no such curve, though single readings can be large; an effect the other way counts as inactive or inconclusive.

COc1cccc(C(=O)N2CCC(N3C(=O)c4c(c(C)nn4-c4ccccc4)C3C3CC3)C2)c1 (stereo not given)	HEK293 tox 35.5µM, 3T3 cytotox inconclusive (no result: Luciferase inh, HEK293 viab, SNCA expr inh, NPR1 antag)
COc1ccc(NC(=O)Cn2c(N3CCCCC3)nc(C)c(C)c2=O)cc1Cl	HEK293 viab inconclusive, HEK293 tox 25µM, 3T3 cytotox inconclusive
COC(=O)[C@@H]1Cc2c([nH]c3ccccc23)[C@H]2C[C@H](NCCNC(C)=O)C[C@@H](c3ccc(C(F)(F)F)cc3)N21	HEK293 tox 20µM, 3T3 cytotox 28µM
Cc1ccc(-c2cccc(CN3CCCC3C(=O)NC3CCCC3)c2)cc1Cl (stereo not given)	HEK293 tox 35µM, 3T3 cytotox inconclusive (no result: Luciferase inh, HEK293 viab, SNCA expr inh, NPR1 antag)
COCCCNC(=O)C(C)(C)Oc1nn(Cc2cccnc2)c2ccc(COC)cc12	3T3 cytotox inconclusive
Cn1cccc1CN1CCC(N2C(=O)C(OCC3CC3)C23CCCCC3)CC1 (stereo not given)	HEK293 tox 45µM, 3T3 cytotox inconclusive
COc1cccc2c1C(=O)c1c(O)c3c(c(O)c1C2=O)C[C@@](O)(C(C)=O)C[C@H]3O[C@H]1C[C@H](N)[C@H](O)[C@H](C)O1	HEK293 viab inconclusive, SNCA expr inh 0.24µM (no result: Luciferase inh, HEK293 tox, 3T3 cytotox, NPR1 antag)
c1cncc(Nc2cc3c(cn2)CN(Cc2ccsc2)CCN3)c1	Luciferase inh 20µM, HEK293 tox inconclusive, 3T3 cytotox inconclusive
O=C(NCc1nnc2ccc(-c3ccccc3)nn12)c1cc(F)ccc1Cl	HEK293 tox 39.8µM, 3T3 cytotox inconclusive
Cc1ccc(-c2cc3c(ccn3C(C)C)c(C(=O)NCc3c(C)cc(C)[nH]c3=O)n2)cn1	Luciferase inh inconclusive, HEK293 tox inconclusive, 3T3 cytotox 79µM
Cc1ccc(Nc2ccnc(N3CCCC3C(=O)NCc3cccs3)n2)cc1 (stereo not given)	HEK293 tox inconclusive, 3T3 cytotox inconclusive, SNCA expr inh inconclusive (no result: Luciferase inh, NPR1 antag)
COc1ccc(-c2cnc3n[nH]c(-c4sccc4C)c3n2)cc1OC	HEK293 tox 63.1µM, 3T3 cytotox inconclusive, SNCA expr inh inconclusive
CN1CCN(c2ccc(-c3nccc4c(=O)cc(N(C)c5ccccc5)oc34)cn2)CC1	Luciferase inh inconclusive, HEK293 tox inconclusive, 3T3 cytotox inconclusive
COc1ccc(CN2CCC(N3Cc4cccn4C3=O)CC2)cc1	HEK293 tox inconclusive (no result: Luciferase inh, NPR1 antag)
CC1=C[C@@H](CN(C)CCN(C)C)[C@H](C(C)C)C[C@H]1Cc1nnc(-c2ccccc2)o1	HEK293 viab inconclusive, HEK293 tox 45µM, 3T3 cytotox 28µM, SNCA expr inh inconclusive
O=C(NCCc1ccccc1)c1nc2sccn2c1-c1ccc(C(F)(F)F)cc1	HEK293 tox inconclusive, 3T3 cytotox 14µM, SNCA expr inh inconclusive (no result: Luciferase inh, NPR1 antag)
COc1ccc(-c2cc(N3CCCC(NC(=O)c4ccc(Br)o4)C3)n[nH]2)cc1 (stereo not given)	Luciferase inh 31.6µM, HEK293 viab inconclusive, HEK293 tox inconclusive, 3T3 cytotox inconclusive
O=C(NC1CCN(c2cc(-c3ccc(F)cc3)[nH]n2)CC1)c1ccc2[nH]ccc2c1	HEK293 tox inconclusive, 3T3 cytotox 25µM
CCc1cccc2c(C(CC(=O)NCCc3ccc(OC)c(OC)c3)c3cccc(F)c3)c[nH]c12 (stereo not given)	HEK293 tox 28µM, 3T3 cytotox inconclusive, SNCA expr inh inconclusive
COc1ccc(C(=O)N2CCOCC3(CN(Cc4cc(F)ccc4F)C3)C2)cc1OC	HEK293 tox 112µM, 3T3 cytotox inconclusive
COCC(=O)NC[C@@H]1C=C(C)[C@H](Cc2nc3ccccc3n2C)C[C@H]1C(C)C	HEK293 viab inconclusive, HEK293 tox 56µM, 3T3 cytotox 50µM, NPR1 antag inconclusive
Cn1cc(C2c3nccn3CCCN2C(=O)c2ccccc2F)cn1 (stereo not given)	none
CC(C)c1ccc(CC(=O)N2CCCc3ncc(C(=O)NCCN4CCCC4)cc32)cc1	HEK293 tox inconclusive, 3T3 cytotox inconclusive
OCC1(CCCc2ccccc2)CCN(Cc2ccc(-n3cccn3)cc2)CC1	HEK293 tox inconclusive, 3T3 cytotox 40µM, SNCA expr inh inconclusive, NPR1 antag inconclusive
OCC1CN(c2ncccn2)CC12CCN(Cc1ccsc1)CC2 (stereo not given)	none
O=C(NCCc1ccc(Cl)cc1)C1CCCN(c2nccc(Nc3ccccc3F)n2)C1 (stereo not given)	HEK293 tox 22.4µM, 3T3 cytotox 25.1µM (no result: Luciferase inh, NPR1 antag)
O=C1Cc2c(-c3ccccc3Cl)n[nH]c2CN1Cc1ccccc1F	HEK293 tox inconclusive, 3T3 cytotox inconclusive
COc1ccc(NC(=O)O[C@@H]2CO[C@H]3[C@@H]2OC[C@@H]3NC(=O)Nc2cccc(C#N)c2)cc1	none
OCC1CN(C2CCC2)CC12CCN(Cc1ccsc1)CC2 (stereo not given)	HEK293 tox 89µM, 3T3 cytotox inconclusive
COCCN1C(=O)CSC12CCN(C(=O)Nc1ccccc1C)CC2	none
C[S+](=O)([O-])N1CCN([S+](=O)([O-])c2ccc(Cl)nc2)C(=O)C1	none (no result: Luciferase inh, NPR1 antag)
COc1ccc(CNC(=O)c2nc(S(=O)(=O)Cc3ccccc3)ncc2Cl)cc1	HEK293 viab 25µM, SNCA expr inh inconclusive (no result: Luciferase inh, HEK293 tox, 3T3 cytotox, NPR1 antag)
COc1ccc(-c2cc(N3CCCC(NC(=O)c4ccccc4Br)C3)n[nH]2)cc1 (stereo not given)	Luciferase inh inconclusive, HEK293 tox inconclusive, 3T3 cytotox inconclusive
Cc1ccc(-c2cn3c(n2)CO[C@@H](CNC2CCCC2)C3)cc1	Luciferase inh 63.1µM, HEK293 tox 100µM, 3T3 cytotox 100µM
COc1ccc(CN2C[C@H]3CN(Cc4cccnc4)CCN3C2=O)cc1	none
COc1cccc(Nc2cccc(CN3CCC(C)(NC(C)=O)C3)c2)c1 (stereo not given)	Luciferase inh 50µM, HEK293 tox inconclusive, 3T3 cytotox inconclusive
O=C(NCCCc1ccccc1)c1cn2cc(-c3ccccc3)sc2n1	HEK293 tox inconclusive (no result: Luciferase inh, NPR1 antag)
CC1=C[C@@H](CNC(=O)Cn2cnnn2)[C@H](C(C)C)C[C@H]1Cc1nc2ccccc2n1C	HEK293 viab inconclusive, HEK293 tox inconclusive, 3T3 cytotox 89µM, SNCA expr inh inconclusive, NPR1 antag inconclusive
COc1ccccc1-c1cccc(C(=O)N2CCN(C(=O)c3ccccc3)CC2)c1	HEK293 tox inconclusive (no result: Luciferase inh, NPR1 antag)
COc1ccc(-c2cc(N3CCCC(NC(=O)c4ccc5cc[nH]c5c4)C3)n[nH]2)cc1 (stereo not given)	Luciferase inh 11µM, HEK293 tox inconclusive, 3T3 cytotox inconclusive, NPR1 antag inconclusive
CNC(=O)c1c(C)nc2n1CCC(Nc1ccccc1C)C2 (stereo not given)	3T3 cytotox inconclusive
COc1ccc(N(C)C2CN(C(=O)OC(C)(C)C)C2)cc1	none (no result: Luciferase inh, NPR1 antag)
O=C(Cc1c[nH]c2ncc(-c3ccccc3)cc12)NCCN1CCOCC1	3T3 cytotox inconclusive

From PubChem
